According to PubChem BioAssay AID449746 (Sanford-Burnham Center for Chemical Genomics, 2010):
The whole screen tested about 2,000 compounds, of which about 680 (34%) were called active. No stated cut-off is given here; in the data, active means inhibition mostly above about 28% (no sharp cut-off); inactive means mostly below about 22%. These entries were drawn from the full list.

Test: lowers stimulated NF-kB luciferase signal in 697 cells – cell-based, luminescence, single concentration, B-cell NF-kB inhibitor project, confirmation (AID 449746)
Conditions: 697 B-cell NF-kB luciferase, PMA/ionomycin, 16 h; at 4 µM; hits give high values

Structure (SMILES) | inhibition
CCCCCCCCCCCCn1ccc(=N)cc1 | 50% (active)
